# aSyn 5UTR act: Activators working through SNCA 5'UTR binding (MLPCN). alpha-synuclein 5'UTR reporter, activators screen. activity score, % (tested at 7.5 µM), hits read low. hit rate 7.1% among 300,000; in the data active = activity score below about -60%
# A number is an active result; - = inactive. Only a sample is shown.
SMILES,aSyn 5UTR act
Cc1cccc(N/C=C/C(=O)c2ccc(Cl)cc2)c1,-157.2
Cc1ccccc1OCC(=O)Nc1cccc(N(C)S(C)(=O)=O)c1,-62
c1ccc(COc2ccc(OCCOCCn3cncn3)cc2)cc1,-117
CCS(=O)(=O)c1ncc(Cl)c(C(=O)Nc2ccc(S(=O)(=O)N3CCCC(C)C3)cc2)n1 (configuration not stated),-
CCC(=O)c1ccc(N2CCN(C(=O)c3cccs3)CC2)c(F)c1,-103
O=C(NCCc1ccccc1)c1c(O)c2ccccc2[nH]c1=O,-118.6
CCOC(=O)c1cnn2c(C)cc(-c3ccccc3)nc12,-120
CCOC(=O)c1sc(=NC(=O)c2ccc(OC)c(OC)c2)n(C)c1C,-69
Cc1nc(C)c(C(=O)Nc2nc3c(C)cccc3s2)o1,-73.5
CCOC(=O)c1ccc(NC(=O)c2cccc(S(=O)(=O)N3c4ccccc4CC3C)c2)s1 (configuration not stated),-
O=C(c1ccc2c(Cl)c3c(nc2c1)CCCC3)N1CCC(N2CCCCC2)CC1,-89.0
O=C(Nc1ccc(Cl)cc1)N1CCC(c2ccccc2)C1 (configuration not stated),-82.4
CCCCOC(=O)/C(=C/c1cn(C)c2ccccc12)NC(=O)c1ccc(OC)cc1,-100
OCC(O)/C=N/Nc1nc2ccccc2s1 (configuration not stated),-72
Cc1cc(-c2ccccc2)n(-c2ccccc2)n1,-83.5
CN=c1scc(-c2ccccc2F)n1/N=C/c1ccc[nH]1,-
CCCC1CCC(c2ccc(OCC)cc2)=CC1=O (configuration not stated),-216
CCOCCCNC(=O)c1ccc(Br)cc1,-84
c1cncc(-c2nc(NCCCn3ccnc3)c3ccccc3n2)c1,-66
CCOC(=O)C(C)Oc1cccc2c(=O)n(CC(=O)NCc3ccc4c(c3)OCO4)ccc12 (configuration not stated),-
COc1ccc(-c2coc3cc(O)ccc3c2=O)cc1OC,-66
O=C(NCC(O)c1ccccc1)c1cccs1 (configuration not stated),-135.6
N#CCC(=O)N/N=C/c1ccc(OCc2ccccc2)cc1,-66.5
C/C(=N\NC(=O)c1cccs1)c1cccnc1,-83
O=C(N/N=C/c1cccc([N+](=O)[O-])c1)c1ccc2c(c1)OCCO2,-125.9
SMILES,aSyn 5UTR act
COc1ccc(Oc2ccc(/C=C/C(=O)c3ccc(O)cc3)cc2[N+](=O)[O-])cc1,-97
O=C(CNCc1ccccc1)Nc1ccc(Cl)cc1,-82.2
OCCOc1ccc(C2=NCCO2)cc1,-72
COC(=O)c1ccc(COc2cc(C)ccc2C)o1,-148.7
O=C(Nc1ccccc1Br)c1ccc(N2CCCC2=O)cc1,-123.7
COC(=O)c1ccc(COc2ccc(C)c(C)c2)o1,-198.4
NS(=O)(=O)c1cc2c(cc1Cl)NC(C1C[C@H]3C=C[C@@H]1C3)NS2(=O)=O (some centres not stated),-79.7
O=C(/C=C/c1ccc(-c2cccc([N+](=O)[O-])c2)o1)N1CCOCC1,-110.1
NC(=O)c1c(NC(=O)c2ccccc2)sc2c1CCc1ccccc1-2,-211
CCOC(=O)N1CCN(C(=O)CSCC(=O)Nc2nc(-c3ccc(Cl)s3)cs2)CC1,-85
CC(=O)C(Sc1nc(N2CCOCC2)nc(N2CCOCC2)n1)C(=O)Nc1ccccc1 (configuration not stated),-66
C(=N\Nc1nc2ccccc2s1)/c1ccco1,-80
Cc1nc2c(ccc3c2ccc2nc(C)sc23)s1,-113
CCCC(=O)N1CCN(c2nc3ccc(CC)cc3s2)CC1,-116
CC1CCN(c2ccc(-c3ccc(NC(=O)C(F)(F)F)cc3)nn2)CC1,-
CN(C)C=Nc1ccc2nn(-c3ccccc3)nc2c1,-211
CCOc1cc(/C=C/C(=O)c2ccc3c(c2)OCCO3)ccc1OCC(=O)N(C)C,-185
COc1ccc(-c2nc3n(c2C)Cc2ccccc2-3)cc1,-129
CCCCOc1ccc(C(=O)N2CCCC2)cc1,-63
COc1ccc(C(=O)/C=C/c2ccccc2F)c(OC(=O)c2ccc([N+](=O)[O-])cc2)c1,-228.0
CCOC(=O)c1c(NC(=O)CSc2nc3ccccc3[nH]2)sc2c1CC(C)(C)NC2(C)C,-101
O=C(NCCc1ccccc1)c1c(F)cccc1F,-115
COc1ccccc1OCCNC(=O)c1ccc(Br)cc1,-106
CC(C)OCCCNC(=O)c1ccc(Br)cc1,-73
N#C/C(=N\Nc1ccc(Cl)c(Cl)c1)C(=O)C1CC1,-97
SMILES,aSyn 5UTR act
COc1ccc(C2CC(=O)c3sc(NC(C)=O)nc3C2)cc1 (configuration not stated),-74.6
CCN1C(=O)/C(=C/C=C2\C=CN(CC)c3ccccc32)SC1=S,-80
CCC(Oc1ccccc1)C(=O)Nc1nc2ccccc2[nH]1 (configuration not stated),-66
CCOc1ccc2c(c1)nc(SCC(=O)c1cccs1)n2C,-67
O=C(COC(=O)c1ccc(-c2nnc(-c3ccccc3)o2)cc1)c1ccccc1,-126
COc1ccc(Nc2oc(COc3ccc(Cl)cc3)nc2C#N)cc1,-
COc1ccc(C(=O)CCc2ccccc2)c(O)c1,-107
Cc1ccsc1C(=O)OCc1csc(-c2ccccc2)n1,-99
O=C(Nc1ccccc1Cl)c1ccc([N+](=O)[O-])o1,-139.1
Cc1cccc(Cn2cc(SCC(=O)Nc3nccs3)c3ccccc32)c1,-156
C/C(=N/NC(=O)C(O)(c1ccccc1)c1ccccc1)c1ccc([N+](=O)[O-])o1,-66
Nc1nc(-c2ccc(Br)s2)c(Br)s1,-77
CC1Sc2ccc(C(=O)OCc3ccccc3Cl)cc2NC1=O (configuration not stated),-147
CCN1CCN(Cc2ccccc2NC(=O)Nc2ccc(C)cc2)CC1,-170
CCn1c(SCc2ccccc2Cl)nc2ccccc21,-97
